# High-throughput results: PubChem BioAssay, National Center for Advancing Translational Sciences (NCATS)
# HTT-AS promoter: HTT-AS promoter activation; Potency, µM (highest dose often 57.5 µM), inactives show at the highest dose activity change, positive = activation, usual class: activators; HEK293 HTT-AS promoter firefly luciferase reporter, 24 h; response scale: percent change from vehicle, -100% = no light; 48,000 compounds, 0.24% hits; note: nearly all actives have a fitted effect of over 55% in size
#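 Luminescence was read after Dual-Glo reagent and a 10 min room-temperature incubation. Values were normalized to vehicle (0% activity) and zero RLU (-100% activity). Reporter HEK293 cells had been exposed to compounds (up to 57.5 uM final) for 24 h.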
# GALC G270D act: galactocerebrosidase G270D activity enhancement, cell-based. P54803. 145M-Twi-hGALC-G270D cells (Twitcher mouse brain line with human GALC G270D), HMU-beta-Gal fluorescence, 48 h. Potency, µM (highest dose often 57.5 µM), hits mostly activators. 45,000 compounds, 0.1% hits. AID 1159614; note: 0% is about no effect; nearly all actives have a fitted effect of over 65% in size
# Target sequence (P54803 whole entry G286D): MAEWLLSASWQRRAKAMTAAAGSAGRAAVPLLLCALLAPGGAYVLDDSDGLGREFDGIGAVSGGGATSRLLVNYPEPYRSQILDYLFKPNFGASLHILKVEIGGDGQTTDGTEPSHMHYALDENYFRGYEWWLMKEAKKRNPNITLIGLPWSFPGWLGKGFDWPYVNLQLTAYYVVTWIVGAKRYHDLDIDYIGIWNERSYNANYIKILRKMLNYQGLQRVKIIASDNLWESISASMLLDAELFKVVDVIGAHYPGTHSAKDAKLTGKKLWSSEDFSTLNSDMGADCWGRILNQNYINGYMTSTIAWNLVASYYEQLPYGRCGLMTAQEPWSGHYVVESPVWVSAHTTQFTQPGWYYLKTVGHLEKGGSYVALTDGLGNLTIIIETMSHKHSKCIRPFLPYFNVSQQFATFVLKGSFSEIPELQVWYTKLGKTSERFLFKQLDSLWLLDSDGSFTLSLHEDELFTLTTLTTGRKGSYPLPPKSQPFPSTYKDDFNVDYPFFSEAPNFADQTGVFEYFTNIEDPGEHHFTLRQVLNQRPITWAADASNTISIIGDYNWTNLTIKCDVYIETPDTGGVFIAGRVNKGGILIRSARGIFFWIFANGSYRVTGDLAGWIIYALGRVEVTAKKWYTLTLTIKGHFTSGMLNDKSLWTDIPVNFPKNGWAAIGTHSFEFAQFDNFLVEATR
#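 Live 145M-Twi cells (Twitcher mouse brain-derived, GALC-null) stably expressing human GALC-G270D, with a wild-type GALC line, were compound-treated. Residual GALC activity was then read as fluorescence from 0.1 mM final HMU-β-gal at pH 5.2; higher signal means activation.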
# NTMT1 inhibitor: inhibitors of human N-terminal methyltransferase NTMT1; NTMT1 MTase-Glo SAH luminescence, purified enzyme; AID 1645870; Potency, µM (highest dose often 114 µM), without a hit: top-dose activity change, negative = inhibition, actives largely listed as inhibitors; 59,000 compounds, 2.5% hits;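 note: plate controls were DMSO vehicle for no effect and no enzyme for full effect; nearly all actives have a fitted effect of over 65% in size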
# HTT promoter inh: inhibits huntingtin promoter activity; HEK293 HTT promoter firefly luciferase reporter, 24 h; Potency, µM (series often up to 57.5 µM), inactives show at the top dose activity change, negative = inhibition, actives largely listed as inhibitors; 48,000 compounds, 0.93% hits; AID 1508623; note: nearly all actives have a fitted effect of over 50% in size
#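 HEK293 cells carrying firefly luciferase reporters were seeded at 2,500 per well in Opti-MEM and cultured for 24 h. They were then treated with compounds at up to 57.5 uM final for 24 h at 37 degrees C before Dual-Glo luminescence readout.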
# Starred values were filed as active, the others as inactive; i = inactive; ? = inconclusive; . = not tested or not shown; ! = repeats disagree; [ ] = another dose, or the depositor's remark. A selection: hits, their analogues and other compounds. The true share with any hit is near 2.7%. Calls come from the whole dose curve; as a rule, active = well fitted curve in the direction sought with a large enough effect; inconclusive = small, poorly fitted or top-dose-only effect, or another doubt; inactive = no such curve, though single readings can be large; an effect the other way counts as inactive or inconclusive. Potency is the fitted concentration of half-maximal effect.
SMILES,HTT-AS promoter,GALC G270D act,NTMT1 inhibitor,HTT promoter inh
Cc1cc(NC(=O)c2ccccc2F)ccc1-c1nc2ccccc2s1,0.891µM*,i,?,49.2%
CCC[C@@H](NC(=O)[C@@H]1[C@H]2CCC[C@@H]2CN1C(=O)[C@@H](NC(=O)[C@@H](NC(=O)c1cnccn1)C1CCCCC1)C(C)(C)C)C(=O)C(=O)NC1CC1,-21.1%,.,-25.1%[57.5 µM],?
COc1ccc(OC)c(CC2C(=O)Nc3ccc(Br)cc32)c1 (stereo unspecified),-51.2%,i,?,20µM*
CC1(c2ccc(Cl)cc2)CC(C)(C)N(C(=O)c2ccccc2)c2ccccc21 (stereo unspecified),-39.8%,i,3.2%,25.1µM*
Cc1cc(F)ccc1NC(=O)c1ccc2nc(Cc3ccccc3)oc2c1,-15.8%,i,-0.1%,-28.2%
Cc1ccc(Nc2nccc(N(C)c3ccc4c(C)n(C)nc4c3)n2)cc1S(N)(=O)=O,-7.9%,i,15.8µM*!,-1.2%
CCOC(=O)c1ccc(NC(=O)COc2cccc3c(=O)n(C)ccc23)cc1,-45.2%,i,-14.8%,?
COc1ccc(CCNC(=O)CCc2c(C)c3cc4c(C)coc4c(C)c3oc2=O)cc1OC,-16.2%,i,89.1µM*,-11.7%
CCc1cccc(NC(=O)CCc2c(C)nc3c(c2C)c(=O)n(C)c(=O)n3C)c1,-34.5%,i,89.1µM*,-20.2%
CCS(=O)(=O)N1CCc2cc(C(=O)Nc3cccc(C)c3C)ccc21,28.4%,i,-2.1%,23.6%
COc1cccc(C(=O)NCCc2nc3ccccc3n2CCOc2ccc(C)cc2)c1,.,.,10.8%,.
CCOC(=O)c1c(NC(=O)COc2ccc(OC)cc2)sc(C(=O)N(CC)CC)c1C,-58.1%,i,8.2%,11.2µM*
CCC(=O)N1c2ccccc2CC1C(=O)NCCN1CCN(c2ccccc2F)CC1 (stereo unspecified),-11.6%,i,14.6%,-17.9%
CCCCNC(=O)CCc1c(C)nc2cc(-c3ccccc3)nn2c1C,-69.6%,i,-6.6%,2µM*
COCCOC(=O)N1CCN(S(=O)(=O)c2cc(F)c(Oc3ccc(Cl)cc3)c(F)c2)C(C(=O)NO)C1 (stereo unspecified),.,.,7.5%,.
CCNCc1nc2c(N)nc3ccccc3c2n1CC(C)(C)O,.,.,-1.9%[57.5 µM],.
Cc1cccc(NC(=O)c2c(Br)sc3c2CCCC3)c1,-24.4%,i,7.2%,-28.4%
CC(=O)Nc1sc2c(c1-c1nc3ccccc3s1)CCN(C(=O)OC(C)(C)C)C2,.,.,-0.8%,.
Nc1ccc(C(=O)O)c(O)c1,0.7%,i,35.5%[57.5 µM],3.5%
CCOc1ccc(NC(=O)CSc2nnc(CNC(=O)C34CC5CC(CC(C5)C3)C4)n2CC)cc1,-27.7%,i,89.1µM*,-26.8%
COC(=O)Nc1nc2ccc(C(=O)c3ccccc3)cc2[nH]1,-13.6%,i,30.4µM*!,-14.4%
CCCCCCCCc1ccc(CCC(N)(CO)CO)cc1,-16.4%,.,44.7µM*!,-10.7%
Nc1ncnc2c1c(-c1cccc(OCc3ccccc3)c1)cn2C1CC(CN2CCC2)C1 (stereo unspecified),-0.8%,.,10µM*!,-7.8%
Cc1ccc(NC(=O)c2cc(S(=O)(=O)N3CCC(C)CC3)cn2C)cc1Cl,-11.6%,?,89.1µM*,-11.4%
Cc1cc(C)c(-c2csc(-c3cc4ccccc4oc3=O)n2)cc1C,0.7%,i,-4.5%,-9.4%[11.5 µM]
SMILES,HTT-AS promoter,GALC G270D act,NTMT1 inhibitor,HTT promoter inh
CNC(=O)COc1ccc(NC(=O)c2ccc(-c3nn(C)c(=O)c4ccccc34)cc2)cc1,-12.6%,i,-21.1%,-11.1%
Cc1ccc2[nH]c(=O)c(C3=NN(C(=O)CCC(=O)O)C(c4ccc(Br)cc4)C3)c(-c3ccccc3)c2c1 (stereo unspecified),.,.,2.0%[57.5 µM],.
Cc1ccc(OCCn2c(CCNC(=O)c3cccc4cc[nH]c34)nc3ccccc32)cc1,.,.,14.2%,.
Cn1nc(-c2ccc(C(=O)Nc3ccc(OC(F)(F)F)cc3)cc2)c2ccccc2c1=O,-46.7%,i,-5.8%,10µM*
O=C(c1ccc(F)c(F)c1Nc1ccc(I)cc1F)N1CC(O)([C@@H]2CCCCN2)C1,.,.,31.6µM*!,.
CC(C)Cn1cc(NC(=O)N2CCN(c3cccc(C(F)(F)F)c3)CC2)c2ccccc2c1=O,-25.1%,i,4.7%,?
CCN(CC)S(=O)(=O)c1ccc2c(c1)c(=O)c(C(=O)NCc1ccccc1)cn2C,-15.8%,i,6.1%,-9.9%
O=C1C2=C(Nc3ccccc3SC2c2ccc(Cl)c(Cl)c2)c2ccccc21 (stereo unspecified),-63.2%,i,-0.2%,?
Cc1cc(F)ccc1NC(=O)c1csc2c1CCC(C)C2 (stereo unspecified),3.16µM*,i,0.1%,53.0%
CCCS(=O)(=O)c1c(S(=O)(=O)CCC)c2cc(C(C)(C)C)ccn2c1C(=O)c1ccccc1,-83.6%,i,9.9%,25.1µM*
O=C1Nc2ccccc2/C1=C/c1cc(O)ccc1O,.,.,39.8µM*,.
COc1ccc2cc1Oc1ccc(cc1)CC1c3cc(c(OC)cc3CCN1C)Oc1c(OC)c(OC)c(OC)c3c1C(C2)N(C)CC3 (stereo unspecified),.,.,39.8µM*,.
OCCOc1ccc(/C(=C(/CCCl)c2ccccc2)c2ccccc2)cc1,.,.,13.8%,.
CCOC(=O)c1c(C)n(-c2ccccc2)c2ccc(OC(=O)c3ccccc3)cc12,-70.7%,i,0.5%,20µM*
CCOC(=O)c1c(NC(=O)COc2ccc(Br)cc2)sc(C(C)=O)c1C,5.9%,i,-6.1%,-21.2%
COc1cccc(NC(=O)CC2Nc3cc(C)c(C)cc3NC2=O)c1 (stereo unspecified),-0.9%,i,28.9%,-17.0%
Oc1ccc(NCc2ccccc2OCc2ccccc2Cl)cc1,-11.1%,i,44.7µM*,-18.5%
CCS(=O)(=O)c1ncc(Cl)c(C(=O)N(Cc2ccccc2)c2ccc(OC)cc2)n1,-94.2%,i,7.6%,15.8µM*
CCOc1ccc(NC(=O)c2sc3nc4c(cc3c2N)CCCCCC4)cc1,-29.4%,i,-4.1%,?
COc1ccccc1CNC(=O)c1ccc2nc(N3CCCCC3)sc2c1,-28.5%,i,?,?
Cc1ccc(NC(=O)C2CCN(c3nc(-c4ccc(C(C)C)cc4)no3)CC2)c(Cl)c1,-90.0%,i,-2.9%,0.1µM*
CCn1c(=O)c2c(nc(/C=C/c3ccc(OC)c(OC)c3)n2C)n(CC)c1=O,.,.,3.3%,.
CCc1ccc(NC(=O)c2sc3nc(C)c(Cl)c(C)c3c2N)cc1,2.51µM*,i,-9.4%,70.4%
CCc1ccc(S(=O)(=O)N(C(=O)Oc2ccccc2)c2ccc3oc(C)c(C(=O)OC)c3c2)cc1,-90.7%,i,?,7.94µM*
O=C(O)c1ccc(O)c2ncc(N3CCC(N4CCOCC4)C3)cc12 (stereo unspecified),.,.,1.6%[57.5 µM],.
COc1cc2c3cc1Oc1cc(ccc1O)C[C@@H]1c4c(cc(OC)c(O)c4Oc4ccc(cc4)C[C@@H]3N(C)CC2)CC[N+]1(C)C,-11.0%,i,?,9.5%
C=CC(C)(C)c1[nH]c2ccccc2c1C1=C(O)C(=O)C(c2c[nH]c3c(CC=C(C)C)cccc23)=C(O)C1=O,.,.,39.8µM*,.
